Screening data deposited in PubChem BioAssay by several laboratories.
A selection: hits, their analogues and other compounds. The true share with any hit is near 2.2%.
HSP90 inh: inhibitors of HSP90 luciferase refolding in rabbit reticulocyte lysate. actives 0.91% (n = 290,000). inhibition, % at 5.6 µM. luciferase refolding luminescence, 3 h;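 active means inhibition above the screen-wide mean plus 3 SD, computed separately per campaign, cut at about 16% in these data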;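 further: 0% = DMSO wells and 100% = 60 µM geldanamycin wells; inhibitors lower the luminescence because luciferase stays unfolded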
TWEAK-Fn14 inh: TWEAK-Fn14 signaling inhibition; actives 2% (n = 360,000); TWEAK-stimulated Fn14 reporter cells, luciferase luminescence, 8 h; AID 1159606; inhibition, % at 10 µM; in the data active means inhibition above about 50%
TROY NFkB inh: inhibitors of TROY-dependent NF-kB signaling; Q293 LMP1-TROYcd NF-kB luciferase reporter, 4 h; inhibition, % at 10 µM; actives 0.98% (n = 360,000); AID 1347056;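 active means compounds whose plate-normalised and pattern-corrected inhibition of the luciferase reporter signal at the single screening dose is 50% or more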
LGR2 antag: blocks bursicon-induced cAMP signaling via Drosophila LGR2 | HEK293 LGR2, CRE-luciferase, bursicon-stimulated, 4 h | inhibition, % at 9.99 µM | actives 0.35% (n = 380,000) | AID 720647;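 active means drop in luminescence signal, shown as inhibition above about 50% in the replicate tests, limit read from the data, passing the limit was not always enough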;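 further: agonist challenge used bursicon conditioned medium at about half maximal strength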
Starred values were filed as active, the others as inactive.

Cc1ccc(NC(=O)c2cc(=O)c3ccccc3o2)cc1S(=O)(=O)N1CCCCC1 was read as HSP90 inh 2.9, TWEAK-Fn14 inh -18.2, TROY NFkB inh 56.9* and LGR2 antag 27.9.
O=C(N[C@H]1CC[C@H](CC(=O)N2CCCCC2)O[C@H]1CO)c1cccc(F)c1 was read as LGR2 antag -12.4.
`O=C(O)CCn1cc(/C=C\C(=O)c2ccc(Cl)cc2)c(-c2cccc(Br)c2)n1` gave HSP90 inh -5.9, TWEAK-Fn14 inh 64.2*, TROY NFkB inh 21.1 and LGR2 antag 10.8.
`C[C@@H]1CN([C@H](C)CO)C(=O)c2cc(NC(=O)CCN3CCOCC3)ccc2O[C@@H]1CN(C)Cc1ccc2c(c1)OCO2` gave LGR2 antag 24.9.
For Cn1nnnc1Sc1ncnc2scc(-c3ccc(F)cc3)c12 the results were HSP90 inh 2.0, TWEAK-Fn14 inh 57.1* and TROY NFkB inh 28.6.
Screening C[C@H]1CN([C@@H](C)CO)C(=O)c2cc(NC(=O)Cc3cn(C)c4ccccc34)ccc2O[C@@H]1CN(C)Cc1ccncc1 returned LGR2 antag -10.7.
`O=C(O)c1cccc2cccc(-c3c4ccc(=O)c(O)c-4oc4c(O)c(O)ccc34)c12` gave TWEAK-Fn14 inh 81.6*, TROY NFkB inh -3.0 and LGR2 antag 3.9.
Cn1cnc(S(=O)(=O)N2C[C@H](O)COC[C@@H]3O[C@@H](CC(=O)NCc4ccc(F)cc4)CC[C@H]32)c1 was read as LGR2 antag 19.7.
For COCC(C)NC(=O)CCS(=O)(=O)c1nc(-c2ccc(OC)cc2)cc(C(F)(F)F)n1 (stereo unspecified) the results were HSP90 inh 4.4, TWEAK-Fn14 inh 85.7* and TROY NFkB inh 46.3.
`CCN(CC)S(=O)(=O)c1ccc(/C=C/C(=O)Nc2ccc(F)c(F)c2F)cc1` gave HSP90 inh -1.4, TWEAK-Fn14 inh 39.1, TROY NFkB inh 6.7 and LGR2 antag -14.6.
For COc1cc(SC#N)ccc1N=Cc1c(C)[nH]n(-c2cccc3ccccc23)c1=O the results were HSP90 inh 16.4*.
Screening COc1ccc(C(=O)/C=C/Nc2cccc(O)c2)cc1 returned HSP90 inh -1.5, TWEAK-Fn14 inh 51.9* and TROY NFkB inh -50.4.
For CCC(=O)N(C)C[C@H]1Oc2ncc(C#CCC(C)C)cc2C(=O)N([C@H](C)CO)C[C@@H]1C the results were LGR2 antag -14.3.
For O=C(Nc1ccccc1OC(F)F)c1cc2c(s1)CCC2 the results were HSP90 inh 0.2, TWEAK-Fn14 inh -54.2, TROY NFkB inh -64.1 and LGR2 antag 16.5.
For C[C@H](NC(=O)C[C@@H]1C=C[C@H](NC(=O)C2CCOCC2)[C@@H](CO)O1)c1ccccc1 the results were LGR2 antag 9.3.
Screening Cc1cc(NC(=O)CCCS(=O)(=O)c2nc(-c3cccs3)cc(C(F)(F)F)n2)no1 returned HSP90 inh 1.2, TWEAK-Fn14 inh 60.0*, TROY NFkB inh 66.4* and LGR2 antag 23.6.
For C[C@H]1CN([C@@H](C)CO)C(=O)Cc2cc(NS(=O)(=O)c3ccccc3)ccc2O[C@@H]1CN(C)Cc1ccncc1 the results were LGR2 antag -11.6.
Screening CNS(=O)(=O)c1cc(NC(=O)c2cncn2-c2ccccc2)ccc1C returned HSP90 inh 2.5, TWEAK-Fn14 inh 78.7*, TROY NFkB inh 11.4 and LGR2 antag 6.2.
Screening Cc1noc(C)c1CSCC(=O)Nc1nc(-c2ccc(F)c(F)c2)cs1 returned TWEAK-Fn14 inh 76.8*, TROY NFkB inh 71.6* and LGR2 antag 0.8.
CS(=O)(=O)c1ccc(S(=O)CC(=O)OCc2ccccc2)c([N+](=O)[O-])c1 (stereo unspecified) was read as HSP90 inh -1.2, TWEAK-Fn14 inh 89.6* and TROY NFkB inh 56.5*.
COc1ccc(CN(C)C[C@H]2Oc3c(NS(C)(=O)=O)cccc3C(=O)N([C@@H](C)CO)C[C@H]2C)cc1 was read as LGR2 antag -6.4.
O=C1NC2(CCN(Cc3ccccc3)CC2)Oc2ccccc21 was read as HSP90 inh 0.6, TWEAK-Fn14 inh 5.4, TROY NFkB inh 10.1 and LGR2 antag 2.3.
`CC1(C)CC(NC(=O)c2ccc(F)cc2)CC(C)(C)N1` gave TWEAK-Fn14 inh 3.5, TROY NFkB inh -0.9 and LGR2 antag -16.4.
Screening Cc1nonc1NC(=O)CSc1nc(C2CCCCC2)nc2ccccc12 returned HSP90 inh -1.0, TWEAK-Fn14 inh 47.5 and TROY NFkB inh 15.6.
Screening CCOc1ccc(-c2ccc(SC)nn2)cc1 returned HSP90 inh 73.1*, TWEAK-Fn14 inh -15.0, TROY NFkB inh 75.2* and LGR2 antag 99.1*.
